Measured values: PubChem BioAssay AID588814 (The Scripps Research Institute Molecular Screening Center, 2011)
In all, about 360,000 compounds went through this assay and about 1,200 (0.33%) were called active.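 How the source made its calls: active means activation above the run's mean compound activation plus 3 SD (cut at about 16% in these data); inactive means the rest.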 The sample as a whole holds a higher share of actives than the screen did.

What follows are molecules tested against Muscarinic acetylcholine receptor M1 (Homo sapiens) (UniProt P11229) (assay: human M1 muscarinic receptor agonists, primary screen, Fluo-8 calcium fluorescence, CHO-K1 cells, HTS (AID 588814;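 further: peak over basal fluorescence ratio within a 140 s kinetic read after compound addition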)). Conditions: CHO-K1 hM1, Fluo-8 calcium fluorescence, agonist mode; at 3 µM; hits give high values; 0% DMSO, 100% acetylcholine EC100.
Chain of Muscarinic acetylcholine receptor M1 (Homo sapiens) (P11229 whole entry, looked up): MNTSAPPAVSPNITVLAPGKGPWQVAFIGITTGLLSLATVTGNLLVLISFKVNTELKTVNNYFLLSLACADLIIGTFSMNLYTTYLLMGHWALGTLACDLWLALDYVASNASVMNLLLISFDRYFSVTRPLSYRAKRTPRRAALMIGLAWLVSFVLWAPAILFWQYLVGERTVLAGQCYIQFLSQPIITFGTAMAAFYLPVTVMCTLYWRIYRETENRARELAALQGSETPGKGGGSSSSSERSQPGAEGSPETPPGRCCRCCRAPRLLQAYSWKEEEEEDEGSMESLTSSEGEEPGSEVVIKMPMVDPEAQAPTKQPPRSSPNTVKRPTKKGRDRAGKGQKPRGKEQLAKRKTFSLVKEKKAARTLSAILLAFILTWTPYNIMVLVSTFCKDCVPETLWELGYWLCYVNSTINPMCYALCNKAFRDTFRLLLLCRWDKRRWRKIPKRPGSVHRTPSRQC

activation, inactive:
O=C1Nc2ccc([N+](=O)[O-])cc2C1=Nc1cccc(CO)c1 0.24%, CC1CCN(C(=O)CSc2nnc(-c3ccco3)n2N)CC1 -4.05%, CC(=O)Nc1cccc(-c2ccnc3c2CC(C)(C(=O)NCc2ccccc2)O3)c1 (centres undefined) -0.77%, CC1=NCCN1S(=O)(=O)c1ccc(Br)c(C)c1 -3.91%, O=C1C(=O)N(c2ccccc2)c2ccccc21 13.1%, CCn1c(COc2c(C)cccc2C)nnc1SCc1nc2ccccc2c(=O)[nH]1 -4.55%, CC(C)N(C(=O)Cn1cc(SCC(=O)N2CCCC2)c2ccccc21)C(C)C -6.14%, O=C(NC(c1ccc(-c2ccccc2)cc1)c1cnccn1)C1CCN(CCOc2ccc(Cl)cc2Cl)CC1 (centres undefined) -1.39%, O=C(Cn1cnc2ccccc2c1=O)NCC1COc2ccccc2O1 (centres undefined) -0.06%, Cc1cc(C)c(S(=O)(=O)N2CCC(C(=O)OCc3c(C)noc3C)CC2)c(C)c1 -3.3%, COCCCNC(=O)c1cccc2c(-c3ccc(O)c(OC)c3)coc12 0.67%, COc1ccc(C2(C)NC(=O)N(CC(=O)c3ccc4c(c3)OCO4)C2=O)cc1 (centres undefined) 10.2%, CCc1ccc2oc(-c3ccc(N)cc3)nc2c1 6.55%, Cn1nccc1NC(=O)CC(CC(=O)O)c1ccccc1 (centres undefined) 0.28%, Cc1nc([N+](=O)[O-])c(NCCCO)n1Cc1ccccc1 -5.22%, CCOCCCN1C(=O)C2C(C(=O)Nc3ccc(OCC)cc3)C3C=CC2(O3)C1C(=O)NC1CCCCC1 (centres undefined) -6.34%, COCCCNc1nc2c(-c3cccc(C)c3)nnn2c2ccc(Cl)cc12 -3.36%, CCCC1C(c2ccccc2)C(C#N)(C#N)C2(C#N)CC1(N)NC2=O (centres undefined) -0.06%, CC1Cc2ccccc2N1CC(=O)Nc1ccc(S(N)(=O)=O)cc1 (centres undefined) 0.2%, Cc1onc(-c2ccccc2)c1C(=O)N1CCN(S(=O)(=O)c2ccccc2C(F)(F)F)CC1 -3.88%, COc1ccc(CCC(=O)OCC(=O)Nc2ccc(C)c(S(=O)(=O)N(C)C)c2)cc1 -1.39%, O=C(CCN1CCN(c2ccccc2)CC1)NNC(=S)Nc1ccccc1 -3%, CCCCNC(=O)CCn1c(=O)c2ccccc2n(Cc2cc(C)ccc2C)c1=O -4.41%, COc1ccc(C(CCNCc2ccccc2F)c2ccc(F)cc2)cc1 (centres undefined) -4.82%, Cc1ccc(S(=O)(=O)Oc2ccc(/C=N/NC(=O)c3c(Cl)cnn3C)cc2)cc1 -4.49%, Cc1ccc(-n2nc3c(c2NC(=O)CCC2CCCCC2)CS(=O)C3)cc1 (centres undefined) -1.89%, N#CC1(NC(=O)COC(=O)CCN=C2NS(=O)(=O)c3ccccc32)CCCCC1 -0.14%, CC(=O)NC(CC(=O)Nc1nc(-c2ccccc2)c(C(C)=O)s1)c1ccccc1 (centres undefined) -2.65%, COC(=O)c1ccc(CSc2ccc3nnc(-c4ccccc4)n3n2)o1 -7.9%, CC(C)Cn1c(CCC(=O)O)ccc1-c1cccs1 -4.32%, CN1c2ccc(C=O)c3c(C=O)ccc(c23)N(C)C1(C)C -7.9%, Cc1oc2nc(SCC(=O)Nc3ccc(S(N)(=O)=O)cc3)nc(NC(=O)c3ccccc3)c2c1C -4.87%, COc1ccc(/C=C/C(=O)c2c(O)cc(OC)cc2OC)cc1 -5.79%, Cc1noc(C)c1C(=O)NCC1COc2ccccc2O1 (centres undefined) -2.12%, O=C(Nc1ccc2ccccc2c1)/C(=C\c1ccc2c(c1)OCO2)NC(=O)c1ccco1 -10.2%, Cc1ccc(Cn2c(C)c3cnn(CC(=O)NCc4ccccn4)c(=O)c3c2C)cc1 8.5%, CC1CCC2(CC1)NC(=O)N(CC(=O)c1ccc3c(c1)OCO3)C2=O (centres undefined) -2.81%, CCOc1ccc(S(=O)(=O)N2CCC(C(=O)NCC(=O)Nc3cccc(Cl)c3C)CC2)cc1 -2.79%, Cc1c[n+]([O-])ccc1[N+](=O)[O-] -2.04%, N#C/C(=C\c1ccc(N2CCOCC2)o1)C(=O)N1CCOCC1 2.53%, CC(=O)NC(=S)NNC(=O)c1ccc(Br)cc1 -8.87%, CCOc1ccccc1NC(=S)NC(=O)CCc1ccccc1 -3.2%, O=C(CCc1ccccc1)NNC(=O)COc1ccc(Cl)cc1 1.21%, COc1ccc(CNC(=O)CN(C(=O)c2csnn2)c2cnc3ccccc3c2)cc1 -11.5%, CCN(CC)c1ccc(S(=O)(=O)N2CCOCC2)cc1NC(=O)CSc1cccc[n+]1[O-] -5.92%, O=C(N/N=C/c1ccsc1)c1cc(O)cc(O)c1 -1.35%, CN1C=CC=C/C1=C1\SC(=S)N(Cc2ccccc2)C1=O -13.4%, CCCc1cc(=O)[nH]c(SCC(=O)Nc2ccc(S(=O)(=O)N3CCCC3)cc2)n1 -4.58%, CC(C)(CNC(=O)Cc1ccc(Cl)cc1Cl)N1CCOCC1 -10.7%, Cn1cccc1C(=O)NNC(=O)COc1ccc(Br)cc1 -2.51%, Cc1ccc(S(=O)(=O)N(Cc2ccc(Cl)cc2)c2ccccc2C(=O)NCc2cccnc2)cc1 -7.63%, COc1cccc(CNC(=O)c2nnn(CC(=O)Nc3cc(Cl)ccc3C)c2N)c1 2.49%, Cc1c(C(=O)NCc2ccc(C#N)cc2)sc(=O)n1Cc1ccc(C(=O)N(C)C)cc1 -5.38%, O=C(c1cnccn1)N1CCN(S(=O)(=O)c2cccc(Cl)c2)CC1 -0.88%, O=C(COC(=O)c1ccc(Cl)nc1)NCc1ccc2c(c1)OCO2 -4.12%, Cc1ccc(Cn2c(C)c(C(=O)NCc3ccccc3C(F)(F)F)sc2=O)cc1 -6.02%, Fc1ccccc1COc1ccccc1CNCc1ccncc1 -7.35%, CCc1nc2ccc(C(=O)N(C)CCN(C)C)cn2c1N(CC)CCOC -6.84%, COc1cc(OC)cc(C(=O)NCC(=O)OCC(=O)NC(C)CCc2ccccc2)c1 (centres undefined) -5.47%, CCN(CC)C(=O)C1=C(C)N(Cc2ccc(OC)cc2)C(=O)C(CC(=O)NCc2ccco2)C1 (centres undefined) -7.01%, O=C1NCCn2nc3ccccc3c21 -2.22%, CC1CC(C)(C)CC2(C1)NC(=O)N(CC(=O)Nc1nccs1)C2=O (centres undefined) -1.16%, CCOC(=O)C1CCCN(C(=O)c2cccc3ccccc23)CC1 (centres undefined) -0.09%, O=C(CC1SCCNC1=O)Nc1ccc(Cl)cc1 (centres undefined) -4.53%, COc1ccc(N2C(=O)CCC(C(=O)Nc3ccccn3)C2c2ccc(OC)c(OC)c2)cc1 (centres undefined) 5.33%, Cc1ccc2oc(=O)ccc2c1 -4.21%, Cn1cc(C2OC(=O)c3ccccc32)c2ccccc21 (centres undefined) 0.52%, CCOC(=O)N(Cc1ccccc1)C1CC1 -2.66%, O=C(N/N=C1\CCSC1)c1cc(Cl)ccc1O -0.13%, NS(=O)(=O)c1ccc(NC(=O)COC(=O)CCc2c[nH]c3ccccc23)cc1 -0.53%, CCOc1ccc(S(=O)(=O)Nc2ccc(C(=O)NCCCN3CCCC3=O)cc2)cc1 -1.87%, Cc1ccc(NC2=C(Cl)C(=O)OC2OC(=O)c2ccccc2C)cc1 (centres undefined) -9.26%, CCS(=O)(=O)n1nc(-c2ccccc2)nc1SCc1ccccc1 -2.07%, CC(C)COC(=O)c1ccc(NC(=O)C2C3C=CC(C3)C2C(=O)O)cc1 (centres undefined) -3%, COc1ccc(C(=O)NC(=O)CSc2nnc(-c3ccco3)n2-c2ccccc2)cc1 -3.2%, CCN1CCN(c2cc3nc(C)n(Cc4ccccc4)c(=O)c3cc2NC(=O)c2ccccc2F)CC1 -9.45%

activation, active:
Cc1ccc(NC(=O)CN2C(=O)NC(C)(c3ccc(Cl)cc3)C2=O)c(Br)c1 (centres undefined) 17.6%, COc1ccc(C(=O)CN2C(=O)NC(C)(c3ccc(C)cc3)C2=O)cc1OC (centres undefined) 16.2%, Cc1onc(-c2ccccc2)c1C(=O)NNC(=S)NC(=O)c1ccc(F)cc1 70.4%, Cc1ccc2nc(/C(C#N)=C\c3ccc(OC(=O)c4cccs4)cc3)[nH]c2c1 21.8%, COc1ccc(C(=O)NNC(=S)NC(=O)c2ccccc2)cc1 34.3%, Cc1ccc(O)c(NC(=S)NC(=O)COc2ccc(Br)cc2)c1 33.4%, CCCCC(=O)NNC(=S)NC(=O)C(c1ccccc1)c1ccccc1 88.8%, CN1C(=O)c2cccc3c(N)ccc(c23)C1=O 118%, O=C1C(=O)N(CC2COc3ccccc3O2)c2ccccc21 (centres undefined) 39.1%, Cc1ccc(NS(=O)(=O)c2cc3c(cc2Br)NC(=O)CO3)cc1C 21.6%, CCOC(=O)C1CCCN(Cc2nc(N)nc(Nc3ccc(C)cc3)n2)C1 (centres undefined) 28.3%, O=C(Cc1ccc(Cl)cc1)NC(=S)Nc1ccccc1O 52.4%, CCOc1ccc(Cn2nnc(C(=O)NCc3ccccc3)c2N)cc1 41%, N#C/C(=C/c1ccc(N2CCCCC2)o1)C(=O)NCCc1c[nH]c2ccccc12 28.4%, O=C(NC1CCCCC1)N1CCc2[nH]c3ccccc3c2C1 18.1%, COc1ccc(C)cc1-n1nnnc1SCc1nc2ccccc2c(=O)[nH]1 16.2%, CC1(c2ccc(Cl)cc2)NC(=O)N(CC(=O)c2ccc3c(c2)OCO3)C1=O (centres undefined) 20.6%, CCOc1ccc(NS(=O)(=O)c2ccc(C(=O)NCC(c3ccccc3OC)N3CCCC3)cc2)cc1 (centres undefined) 22.7%
